Source: PubChem
TDP1 cell CPT – growth inhibition of DT40 Tdp1-/-;hTDP1 cells with camptothecin (screen for TDP1 inhibitors) | Potency, µM (top dose mostly 46.2 µM), actives largely listed as inhibitors | hit rate 12% among 420,000 | chicken DT40 Tdp1-/-;hTDP1 cells + 20 nM CPT, ATP luminescence, 48 h | AID 686979; further: nearly all actives have a fitted effect of over 55% in size
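Chicken DT40 Tdp1-/- cells complemented with human TDP1, 400 cells/well, exposed to compounds plus 20 nM camptothecin for at least 48 h at 37 C; viability read as ATP content by CellTiter-Glo luminescence.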
KB-V1 MDR tox – kills drug-selected multidrug resistant KB-V1 cells; hit rate 3.4% among 400,000; Potency, µM (titrated, usually from 46.1 µM), usual class: cytotoxic; KB-V1 MDR cells viability, CellTiter-Glo, 72 h; further: nearly all actives have a fitted effect of over 60% in size
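Drug-selected KB-V1 cells, grown in DMEM lacking phenol red with 10% FBS, receive compound titrations; after three days at 37 degrees C, surviving cell ATP is quantified by CellTiter-Glo luminescence and responses normalized and curve-fitted.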
TDP1 cell noCPT – qHTS for Inhibitors of human tyrosyl-DNA phosphodiesterase 1 (TDP1): qHTS in cells in absence of CPT | DT40 Tdp1-/- hTDP1 cells, no CPT, ATP luminescence, 48 h | Potency, µM (highest dose often 46.2 µM), actives largely listed as inhibitors | hit rate 15% among 420,000; further: nearly all actives have a fitted effect of over 55% in size
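Stably hTDP1-transfected Tdp1-null chicken DT40 cells were treated with library compounds minus camptothecin and grown for at least 48 hr at 37 °C, after which cellular ATP was quantified by luminescence.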
HT1080NT lethal – kills 2HG-producing HT-1080-NT fibrosarcoma cells; hit rate 1.6% among 360,000; Potency, µM (top dose mostly 46.1 µM), hits mostly cytotoxic; HT-1080-NT fibrosarcoma viability, CellTiter-Glo ATP luminescence, 48 h;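 further: NT is the 2HG producing partner of a matched IDH1 knockdown line; nearly all actives have a fitted effect of over 55% in size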
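Read-out is CellTiter-Glo luminescence after 10 minutes at room temperature, following 48 hours' compound treatment of HT-1080-NT cells (750 cells/well, RPMI, 5% FBS, 37 degrees C).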
HT1080 IDH1KD tx – HT-1080 IDH1 knockdown cell toxicity (counter line) | Potency, µM (series often up to 46.1 µM), most hits filed as cytotoxic | HT-1080 IDH1 knockdown viability, ATP luminescence, 48 h | hit rate 2% among 360,000 | AID 686971
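% activity derives from luminescence (CellTiter-Glo), normalised to DMSO and no-cell wells. HT-1080-IDH1KD cells, 750/well, had 48 h compound exposure at 37 °C.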
KB-3-1 tox – KB-3-1 parental cell cytotoxicity | Potency, µM (doses to about 46.1 µM), usual class: cytotoxic | AID 1347075 | hit rate 1.4% among 400,000 | KB-3-1 viability, CellTiter-Glo ATP luminescence, 72 h; further: nearly all actives have a fitted effect of over 60% in size
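Parental KB-3-1 adenocarcinoma cells in phenol-red-free DMEM with 10% FBS were pin-treated with compounds at several concentrations, incubated 72 h at 37 °C, and viability read by CellTiter-Glo luminescence; concentration-effect curves were fitted after normalization.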
Of the large screens only hits and unclear results are named; the others gave an inactive call. An excerpt weighted towards active compounds, which were near 19% of everything screened. The call rests on the fitted dose curve; in most records, active means well fitted curve in the direction sought with a large enough effect; inconclusive means small, poorly fitted or top-dose-only effect, or another doubt; inactive means no such curve, though single readings can be large; an effect the other way counts as inactive or inconclusive.

COC(=O)Oc1ccc(/C=N/NC(=O)CSCc2ccccc2Br)cc1OC	TDP1 cell CPT 23.1µM, TDP1 cell noCPT 14.6µM
CC1CC(C)CN(C(=O)CSc2nnc(N)s2)C1 (configuration not stated)	none
CCOCc1c(C(=O)Nc2ccc3nc(N4CCOCC4)sc3c2)oc2ccccc12	TDP1 cell CPT 21µM, KB-V1 MDR tox 21µM, TDP1 cell noCPT inconclusive, KB-3-1 tox inconclusive
COc1ccc2nc(SCC(=O)N(C)C3CCCCC3)c(C#N)cc2c1	TDP1 cell CPT inconclusive, KB-V1 MDR tox 15µM, TDP1 cell noCPT inconclusive
COc1cc([N+](=O)[O-])cc(/C=C2/SC(=S)N(Cc3ccccc3)C2=O)c1O	TDP1 cell CPT 16.4µM, KB-V1 MDR tox inconclusive, TDP1 cell noCPT 7.31µM, KB-3-1 tox inconclusive
Cc1ccc(N(CC(=O)Nc2ccc(F)c(Cl)c2)S(=O)(=O)c2c(C)noc2C)cc1	TDP1 cell CPT inconclusive, KB-V1 MDR tox 18.4µM, TDP1 cell noCPT inconclusive, HT1080NT lethal inconclusive, HT1080 IDH1KD tx inconclusive, KB-3-1 tox inconclusive
CCOC(=O)c1cc(-c2ccccc2)n(CCC(=O)Nc2cc(C)cc(C)c2)c1C	TDP1 cell CPT 15µM, TDP1 cell noCPT 15µM (no result: KB-V1 MDR tox, HT1080NT lethal, HT1080 IDH1KD tx, KB-3-1 tox)
CN(CCC#N)c1ccc(/C=C(\C#N)c2ccccn2)cc1	TDP1 cell CPT inconclusive, KB-V1 MDR tox 5.2µM, TDP1 cell noCPT inconclusive, KB-3-1 tox inconclusive
O=C(OCc1cn([C@H]2CN(Cc3cccs3)[C@@H](c3ccc(Cl)cc3)C[C@@H]2O)nn1)c1ccccc1	TDP1 cell CPT inconclusive
C/C(=N\NC(=O)C1CC1c1ccccc1)c1ccc(C)s1 (configuration not stated)	TDP1 cell CPT inconclusive
Cc1ccc2[nH]c(=O)c(-c3nc4ccccn4c3NCc3ccco3)cc2c1	KB-V1 MDR tox 8.2µM, HT1080NT lethal inconclusive, HT1080 IDH1KD tx inconclusive
O=C(Nc1ccccc1)N1CCN(Cc2ccc(Cl)cc2)CC1	TDP1 cell CPT inconclusive, TDP1 cell noCPT inconclusive
CN(Cc1ccccc1)C(=O)c1ccc(NC(=O)Cc2ccc(NC(=O)C3CCCN(C(=O)CCc4ccccc4)C3)cc2)cc1 (configuration not stated)	TDP1 cell CPT 10.3µM, TDP1 cell noCPT 14.6µM, KB-3-1 tox inconclusive
CCOC(=O)C1=CCN(S(=O)(=O)c2ccc(Br)cc2)C1c1ccc(C)cc1 (configuration not stated)	TDP1 cell CPT inconclusive, KB-V1 MDR tox inconclusive, TDP1 cell noCPT 26µM, HT1080 IDH1KD tx inconclusive
CCC(C)Cn1c(/C=C/c2ccccc2)nc2ccccc21 (configuration not stated)	TDP1 cell CPT 9.2µM, KB-V1 MDR tox inconclusive, TDP1 cell noCPT 9.2µM (no result: HT1080NT lethal, HT1080 IDH1KD tx)
CCOc1ccc(N=Cc2c(C)[nH]n(-c3nc4ccccc4[nH]3)c2=O)cc1	TDP1 cell CPT 10µM, KB-V1 MDR tox inconclusive, TDP1 cell noCPT 9.2µM, HT1080NT lethal 5.2µM, HT1080 IDH1KD tx 3.7µM, KB-3-1 tox inconclusive
Cc1cc(CC(C)C)n(-c2nc3ccccc3c(=O)n2OCc2ccccc2)n1	TDP1 cell CPT inconclusive, KB-V1 MDR tox 9.2µM, TDP1 cell noCPT inconclusive, KB-3-1 tox inconclusive
CC1CCCCN1C(=O)c1ccc2c(c1)N(Cc1ccc(Cl)cc1)C(=O)c1ccccc1S2=O (configuration not stated)	TDP1 cell CPT inconclusive, TDP1 cell noCPT inconclusive, KB-3-1 tox inconclusive (no result: HT1080NT lethal, HT1080 IDH1KD tx)
CCN(CC)C(=O)CSCc1cnn(-c2ccccc2)c1-n1cccc1	TDP1 cell CPT inconclusive, KB-V1 MDR tox inconclusive, TDP1 cell noCPT 16µM
CC(C)CN(C(=O)CCC1CCCCC1)c1c(N)n(CC(C)C)c(=O)[nH]c1=O	TDP1 cell CPT inconclusive
Cc1ccc(-n2c(C)c3c(C)nnc(C)c3c2C)cc1C	TDP1 cell CPT 14.6µM, TDP1 cell noCPT 14.6µM, KB-3-1 tox inconclusive
O=C(C1CCN(S(=O)(=O)c2cccs2)CC1)N(c1ccccn1)C1CCCCC1	TDP1 cell CPT inconclusive, KB-V1 MDR tox inconclusive, TDP1 cell noCPT inconclusive
O=C(Nc1ccccc1C(F)(F)F)c1ccc2oc(=O)c(S(=O)(=O)c3ccc(F)cc3)cc2c1	KB-3-1 tox inconclusive (no result: HT1080NT lethal, HT1080 IDH1KD tx)
CCC(=O)N1c2ccc(S(=O)(=O)NCCc3ccc(OC)c(OC)c3)cc2CC1C (configuration not stated)	TDP1 cell CPT inconclusive, TDP1 cell noCPT inconclusive
COc1ccc2nc(Nc3nc4cc5c(cc4s3)OCO5)sc2c1	TDP1 cell CPT inconclusive, TDP1 cell noCPT 7.3µM
COc1ccc(NS(=O)(=O)c2cc(Br)cc3c2N(C(C)=O)CC3)cc1	TDP1 cell CPT 8.2µM, KB-V1 MDR tox 9.2µM, TDP1 cell noCPT 12µM, HT1080NT lethal 18µM, HT1080 IDH1KD tx 12µM, KB-3-1 tox 4.1µM
COC(=O)c1cc(NC(=O)Cn2nc(-c3ccc(C)c(C)c3)ccc2=O)cc(C(=O)OC)c1	none (no result: HT1080NT lethal, HT1080 IDH1KD tx)
CCOC(=O)C1CCN(C(=O)c2[nH]c(C(F)(F)F)nc2-c2ccccc2)CC1	none
COc1ccc(NC(=O)c2sc3nc(N4CCOCC4)c4c(c3c2N)CC(C)(C)OC4)c(OC)c1	TDP1 cell CPT inconclusive, HT1080 IDH1KD tx inconclusive
COC(=O)c1sccc1S(=O)(=O)N(CC(=O)Nc1ccc(C)cc1)c1ccccc1	TDP1 cell CPT inconclusive, TDP1 cell noCPT 20.6µM (no result: HT1080NT lethal, HT1080 IDH1KD tx)
Cc1ccc(-n2c(=O)c3c(C)c(C)sc3n(CC(=O)c3ccc(Cl)cc3)c2=O)cc1C	none (no result: HT1080NT lethal, HT1080 IDH1KD tx)
CSc1nccc(-c2cc(Cl)c3c(c2)CC(CNC(=O)c2ccc(C)nc2)O3)n1 (configuration not stated)	none (no result: KB-V1 MDR tox, HT1080NT lethal, HT1080 IDH1KD tx, KB-3-1 tox)
